# IMPase cell inh – membrane-permeable compound that blocks inositol monophosphatase; CHO-M1 cells, IP1 accumulation, HTRF TR-FRET ratio; inhibition (IP1 accumulation), % at 46.1 µM; 120,000 tested, under 10 active; AID 901; active = well fitted curve in the direction sought with a large enough effect in the signal ratio, not every such curve was filed as active; inconclusive = small, poorly fitted or top-dose-only effect, or a change in a side signal; inactive = no such curve, though single readings can be large or run the other way; the % refers to the signal ratio;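 note: cells stimulated with carbachol in lithium chloride buffer; plate controls were DMSO basal wells for no effect and reference inhibitor wells for full effect; higher means more IMPase inhibition seen as more IP1 and lower FRET ratio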
#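 CHO-M1, 2000 cells/well, cultured 16–30 h; cpd up to 46 uM; carbachol (50 uM solution, stimulation buffer w/ 50 mM LiCl, pH 7.4), 30 min 37C; IP-One TR-FRET, 10 min RT; Ex 320/Em 665, 620; Hill-fit AC50.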
# HPGD inh – inhibitors of human 15-hydroxyprostaglandin dehydrogenase (HPGD). purified HPGD, NADH fluorescence kinetic, PGE2 substrate. hit rate 4.3% among 150,000. Potency, µM, inactives show at the highest dose activity change, negative = inhibition, actives largely listed as inhibitors. AID 894. P15428; note: potency is the fitted concentration of half-maximal effect
# Target sequence (P15428 whole entry, looked up): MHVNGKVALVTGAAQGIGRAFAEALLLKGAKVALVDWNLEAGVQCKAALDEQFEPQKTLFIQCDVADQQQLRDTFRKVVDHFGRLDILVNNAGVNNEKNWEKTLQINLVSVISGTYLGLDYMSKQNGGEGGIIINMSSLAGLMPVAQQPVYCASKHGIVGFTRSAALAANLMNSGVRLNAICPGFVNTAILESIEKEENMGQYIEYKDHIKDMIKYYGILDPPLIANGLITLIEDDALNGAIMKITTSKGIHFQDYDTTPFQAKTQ
#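 20 nM HPGD preincubated 15 min at room temperature with compound in 50 mM Tris-HCl pH 8, 0.01% Tween 20. Started with 1 mM NAD+ and 30 uM prostaglandin E2; NADH fluorescence (360/450 nm) read 5 times over 30-s intervals, last minus first.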
# ALDH1A1 inh – ALDH1A1 (human) enzyme inhibition; P00352; Purified ALDH1A1, NADH fluorescence, propionaldehyde substrate; hit rate 7.3% among 220,000; AID 1030; Potency, µM (highest dose often 75.3 µM), without a hit: top-dose activity, negative = inhibition, actives largely listed as inhibitors;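 note: potency is the fitted concentration of half-maximal effect; plate controls were no enzyme wells and a reference inhibitor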
# The depositor's hits bear a star; ? = inconclusive; nt = no result given; [ ] = dose if it differs, or a comment. The list is not random: actives were taken first. Their share in the collection is about 9%. Unless noted, calls come from the whole dose curve; as a rule, active = well fitted inhibition curve with a large enough effect (not every such curve was filed as active); inconclusive = small, poorly fitted or top-dose-only effect, or another doubt; inactive = no such curve, though single readings can be large or run the other way. Unless noted, % is set by controls: 0 for no effect and ±100 for the full control effect.
SMILES,IMPase cell inh,HPGD inh,ALDH1A1 inh
N#Cc1cccc(NC(=O)COC(=O)CCc2nc3ccccc3c(=O)[nH]2)c1,nt,nt,1%
COc1ccc(NC(=S)NC(=O)c2ccc(Br)o2)cc1,nt,nt,11µM*
COc1ccc(N(C)S(=O)(=O)c2ccc(Cl)c(C(=O)NCCc3ccc(Cl)cc3)c2)cc1,nt,nt,-9%
Cc1n[nH]c(C)c1Sc1ccccc1N=Cc1cc([N+](=O)[O-])ccc1O,4,-7%,3%
CCN(CC)C(=O)CSc1nc2sc(C)c(C)c2c(=O)[nH]1,2,13µM*,?
C=CC[C@@H]1C=C[C@H](O/N=C\[C@@H](C)[C@H](OCc2ccccc2)C(C)C)[C@H](CO)O1,nt,nt,5%[13.5 µM]
Cc1cc(NCCO)nc(-n2nc(C)cc2C)n1,0,nt,?
COc1ccccc1-n1cnnc1SC(C)C(=O)Nc1cccc([N+](=O)[O-])c1 (stereo not given),13,-6%,?
COc1ccc(C(CNC(=O)Cc2c(F)cccc2Cl)N2CCCCC2)cc1 (stereo not given),nt,nt,5%
CN(Cc1c(C(=O)N(C)Cc2ccccc2)nc2ccccn12)CC1Cc2ccccc2O1 (stereo not given),nt,nt,14µM*
Cc1cc(C)n(-c2ccc(C(=O)N3CCc4ccccc43)cc2)n1,-6,-18%,7%
Cc1ccc(NC(=O)CCC(=O)c2ccc(F)cc2)cc1Cl,0,1%,8%
COc1ccc(NC(=O)N2CCC(c3nc4ccccc4[nH]3)CC2)cc1,nt,nt,-17%
Cc1cccc(N2CCN(Cc3cn(C)nc3-c3ccccc3F)CC2)n1,nt,nt,-6%
Cc1ccc(C(=O)c2oc3ccccc3c2NC(=O)COc2ccc(C(C)(C)C)cc2)cc1,5,nt,nt
Cc1[nH]c2ccccc2c1C(=O)CN1CCCCC1C (stereo not given),-1,-19%,20µM*
COc1ccc(NC(=O)Cn2c(C)cc(=O)c3ccccc32)cc1,nt,-11%,4%
O=S(=O)(/C=C/c1ccccc1)N1CCN(Cc2ccccc2)CC1,nt,nt,-19%
Cn1c(=O)cc(SCC(=O)NCC2CCCO2)c2ccccc21 (stereo not given),-11,nt,13µM*
CNC(=O)CSc1nnc(-c2ccco2)n1-c1ccccc1OC,?,-5%,20µM*
CC(C)(C)c1cc(N)on1,nt,-1%,13%
Cc1ccc(OC(=O)c2sc(Cl)nc2C)cc1C,nt,-18%,20µM*
Cc1cccc(-n2cnc3cc(C(=O)N4CCc5ccccc54)ccc32)c1,nt,22µM*,?
CCN1C(=O)N[C@@H](c2ccco2)C(C(C)=O)=C1C,nt,-2%,7%[13.5 µM]
COc1ccc(CCNC(=O)C(=O)NCc2ccccn2)cc1,nt,nt,0%
SMILES,IMPase cell inh,HPGD inh,ALDH1A1 inh
Cn1c(N)c(C(=O)Nc2ccc3ccccc3c2)sc1=S,-3,8.9µM*,13µM*
COc1ccc(S(=O)(=O)Nc2cc3c4c(oc3c3ccccc23)CCCC4=O)cc1,11,1%,7.9µM*
CC(C)CN1C(=O)c2ccc(NC(=O)c3cccs3)cc2C1=O,3,?,?
CCOC(=O)C1CCN(C2CC(=O)N(c3cccc(Cl)c3)C2=O)CC1 (stereo not given),13,-6%,20µM*
CCN(CC)c1ccc(NC(=O)CSc2nnc3nc(C)cc(C)n23)cc1,15,16µM*,?
CC1CCN(S(=O)(=O)c2ccc3c(c2)oc(=O)n3CC(=O)N2c3ccccc3CC2C)CC1 (stereo not given),-2,-9%,5%
Cc1cc(N2CCN(c3ccccc3)CC2)n2nnnc2n1,17,-7%,-12%
O=C(NCc1ccc2c(c1)OCO2)c1ccc(CSCc2cccc(Cl)c2)o1,nt,-23%,-6%
O=C(NC1CCCCCC1)C1CCN(S(=O)(=O)c2cccc3cccnc23)CC1,0,-5%,?
Cc1ccc(C(=O)Nc2cccc(Oc3ccccc3)c2)o1,3,20µM*,0%
O=C(CC1N=C2c3ccccc3N=C(SCC(=O)Nc3ccccc3F)N2C1=O)NCc1ccc2c(c1)OCO2 (stereo not given),6,nt,nt
O=C(Oc1ccc2c(c1)OCO2)c1ccc(F)cc1Cl,6,?,-11%
CCCCOc1ccc(C(=O)N/C(=C\c2ccc(Br)cc2)C(=O)NC2CCCCC2)cc1,-5,nt,nt
CC(NC(=O)Cc1ccc(-c2ccccc2)cc1)c1ccccc1 (stereo not given),7,14µM*,11µM*
CN1C(=S)N(c2ccccc2)C(=O)/C1=C/c1ccco1,nt,-21%,13µM*

# Compound activity deposited in PubChem by National Center for Advancing Translational Sciences (NCATS).
